In PubChem BioAssay AID1159568 (Broad Institute, 2015):
Potency and affinity values are given separately. Records with an inconclusive call do not appear. The source made the active and inactive calls.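 Rule for the calls: active = signal loss with an EC50 at or below twice the highest valid dose for that sample; inconclusive = flat curve with 30 to 70% inhibition, or poor fit; inactive = the rest.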

Test: Dd2 parasite growth inhibition in erythrocytes – SYBR Green, dry powder samples, set 9, dose response (AID 1159568)
Conditions: P. falciparum Dd2 in erythrocytes, 72 h; series mostly up to 19.5 µM

outcome, inactive:
CC(C)[C@@H]1COCc2cnnn2CCC[C@H](C)C(=O)N1
COc1ccc(NC(=O)N(C)C[C@H]2Oc3ccc(NC(=O)CCN4CCOCC4)cc3C(=O)N([C@H](C)CO)C[C@@H]2C)cc1
C[C@H]1CN([C@@H](C)CO)C(=O)CCCn2cc(nn2)CO[C@H]1CN(C)C(=O)Nc1cccc2ccccc12
O=C(NCc1ccc2c(c1)OCO2)[C@@H]1[C@@H](CO)[C@@H]2Cn3c(cccc3=O)[C@H]1N2Cc1cncnc1
Cc1noc(C)c1S(=O)(=O)N(C)C[C@H]1OCc2cn(nn2)CCCC(=O)N([C@@H](C)CO)C[C@@H]1C
COCC(=O)N1C[C@H](C)[C@@H](OC)CN(C)C(=O)c2ccc(NC(=O)Nc3cccc(F)c3)cc2OC[C@@H]1C
COc1cccc(NC(=O)N[C@@H]2CC[C@H](CC(=O)N3CCN(C)CC3)O[C@@H]2CO)c1
COc1ccc(CNC(=O)C[C@H]2CC[C@@H](NC(=O)CN(C)C)[C@H](CO)O2)cc1
